Screening results as filed in PubChem.
Most compounds without a hit are left out; they make up all but 21% or so of the library.
Cycloheximide cs = counter-screen for Shiga toxin inhibitors: cycloheximide protein synthesis inhibition. cell reporter, cycloheximide protein synthesis inhibition counterscreen. max response, %. 12% of 300,000 active. AID 2314; in the data active means max response mostly above about 13%, no sharp cut-off; inactive means mostly below about 14%; further: read at 38.3 µM for the half of the compounds with a filed dose; 0% is about no effect
AMA1-RON2 inh = AMA1-RON2 (P. falciparum) interaction inhibition; AlphaScreen AMA1-biotinylated RON2 peptide binding; Potency, µM (highest dose often 58.2 µM), without a hit: at the highest dose activity change, negative = inhibition, hits mostly inhibitors; 0.2% of 360,000 active;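 further: potency means the concentration at half of the fitted maximal effect; 0% = vehicle wells and -100% = peptide control; nearly all actives have a fitted effect of over 45% in size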
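AMA1 (3D7) with his tag at 25 nM final met compounds first, then biotinylated RON2 peptide at 25 nM; detection used donor plus acceptor beads, 10 µg/mL apiece, read by AlphaScreen after 30 min at room temperature.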
Pf growth 96h = P. falciparum growth inhibition at 96 hours; 6.9% of 320,000 active; P. falciparum luciferase reporter growth, 96 h; Potency, µM (doses to about 28.7 µM), for the others: at the top dose activity change, negative = inhibition, hits mostly inhibitors; further: potency means the concentration at half of the fitted maximal effect; on the % scale 0 is the no-effect control and ±100 the full control effect
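Infected RBCs, 2% Hct / 0.05% parasitemia final; luciferase-reporter P. falciparum; cpd 96 h, 37 C, 5% CO2; luciferase detection reagent; luminescence.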
Shiga toxin inh = Shiga toxin inhibition; Vero cells, Shiga toxin protein synthesis inhibition reporter; inhibition, % at 38.7 µM; 9.2% of 290,000 active; AID 2315; in the data active means inhibition mostly above about 28%, no sharp cut-off; inactive means mostly below about 43%; further: 0% is about no effect
HCV inh = inhibitors of hepatitis C virus infection | Huh7.5.1 HCVcc-Cre infection, luciferase reporter, 44 h | Potency, µM (titrated, usually from 41.8 µM), inactives show at the highest dose activity change, negative = inhibition, most hits filed as inhibitors | 3.4% of 340,000 active | AID 651820; further: potency means the concentration at half of the fitted maximal effect; on the % scale 0 is the no-effect control and ±100 the full control effect
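Reporter virus HCVcc-Cre (~0.5 moi) infects cells exposed to compound; seeding density 1,000 cells/well with 4 h settling beforehand. Luminescence, 15 sec read, taken 44 h post-infection following a 15 min RT substrate incubation.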
Pf growth 48h = P. falciparum growth inhibition at 48 hours (one generation) | P. falciparum luciferase growth in erythrocytes, 48 h | Potency, µM (doses to about 28.7 µM), without a hit: at the top dose activity change, negative = inhibition, most hits filed as inhibitors | 5.9% of 310,000 active; further: potency means the concentration at half of the fitted maximal effect; on the % scale 0 is the no-effect control and ±100 the full control effect
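In quantitative HTS format, infected erythrocytes bearing luciferase-reporter parasites were treated for a single generation at 37 C. Luminescence after adding detection reagent served as the growth measure.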
Numbers without * were called inactive; ? = inconclusive; . = not tested or not shown; [ ] = another dose, or the depositor's remark. Unless noted, the call rests on the fitted dose curve; in most records, active means well fitted curve in the direction sought with a large enough effect; inconclusive means small, poorly fitted or top-dose-only effect, or another doubt; inactive means no such curve, though single readings can be large; an effect the other way counts as inactive or inconclusive.

SMILES	Cycloheximide cs	AMA1-RON2 inh	Pf growth 96h	Shiga toxin inh	HCV inh	Pf growth 48h
Cc1ccc(CSCc2ccc(C(=O)NCCCN3CCOCC3)o2)cc1	15.7*	-8.8%	-19.6%	9.3	-20.7%	54.0%
CCCCCCCCCC(=O)N/N=C/c1ccc(C)s1	4.0	0.3%	.	-9.8	4.1%	18.4%
Cc1ccc(NC(=O)Cn2c(=O)n(Cc3ccco3)c(=N)c3c4c(sc32)COC(C)(C)C4)cc1	-1.0	3.3%	?	-19.5	3.16µM*	?
CC1(C)Cc2nc3scc(NC(=O)c4ccccc4)c3cc2CO1	14.4*	-2.5%	21.9%	28.3	-25.9%	5.8%
O=C(CSCc1ccc(Cl)cc1)Nc1cccc(C(=O)O)c1	27.3*	15.7%	12.9%	52.0*	15.9%	55.4%
CC1(C(=O)NS(=O)(=O)c2cccc(OC(F)F)c2)CCN1C(=O)c1cccc(F)c1 (centres undefined)	.	6.8%	.	.	.	.
COc1cc(/C=C2\SC(=S)N(CC(=O)O)C2=O)ccc1OC(=O)c1ccco1	-5.9	2.0%	-8.6%	2.2	22.0%	92.9%
COc1ccc(C(C#N)=C2C=CC(=NO)C=C2)cc1	17.5*	15.8µM*	?	-3.5	?	?
CCOC(=O)c1cc(/C(C)=N/OC(=O)c2ccc(Cl)cc2)on1	3.1	-5.9%	1.5%	-16.2	2.8%	42.1%
O=C(CN1C(=O)NC2(CCc3ccccc32)C1=O)c1ccc2c(c1)OCCO2 (centres undefined)	22.6	40.6%	.	69.9*	21.1%	-6.2%
Cc1nc(NC(=O)C2CC2)sc1C(=O)Nc1ccccc1	-1.0	1.9%	?	21.8	?	-6.1%
COc1cc(C(O)c2nc(-c3csc4ccccc34)cs2)ccc1F (centres undefined)	.	-2.0%	.	.	.	.
CSc1cccc(NC(=O)/C=C/c2ccco2)c1	54.8*	-1.9%	55.3%	110.3*	-14.3%	141.8%
Cc1ccc(C)n1-c1nn(S(=O)(=O)c2ccccc2)c2cccc(F)c12	-3.6	-6.8%	?	-4.8	-1.0%	?
Cc1ccc(CCC(=O)Nc2ccccc2F)s1	32.4*	14.3%	7.5%	92.6*	10.5%	90.0%
CCOC(=O)c1c(C)oc2c1c(C=NCc1ccccn1)c(O)c1ccccc12	29.3*	47.3%	?	46.8*	4.47µM*	2.08µM*
CC1CC=CC2C1C(=O)N(Cc1ccccc1)C2c1ccc(-c2cc3ccccc3s2)cc1F (centres undefined)	48.8*	.	.	96.4*	.	.
Cc1ccc(C(=O)CCC(=O)Nc2ccccc2F)cc1	32.5*	-4.6%	148.3%	39.1	0.0%	57.0%
C/C(CC(=O)Nc1ccc2c(c1)OCO2)=N\NC(=O)c1ccc(N)cc1	22.0*	97.2%	7.6%	52.8*	13.7%	20.7%
CNc1ccc(/C=C(\C#N)c2ccccn2)cc1[N+](=O)[O-]	45.0*	6.0%	187.4%	68.9*	0.2%	222.6%
CCN1CCN(C(=O)c2ccc(Cl)c(S(=O)(=O)N3CCCCC3)c2)CC1	-0.6	-12.6%	?	-8.1	20.0%	-12.5%
CCc1nc2oc3ccccc3c(=O)c2c(=O)n1-c1ccc(C)cc1	41.0*	-26.6%	427.8%	63.6*	-4.4%	160.9%
CCOC(=O)C1=CN(Cc2ccco2)S(=O)(=O)N(C)C1CC (centres undefined)	.	0.0%	.	.	-0.5%[8.37 µM]	.
CCCCNC(=O)CCC(=O)Nc1ncc(-c2ccc(C)cc2)n1C	14.6	68.7%	.	27.3	13.9%	34.3%
N#C/C(=C\c1ccc(Cl)c([N+](=O)[O-])c1)c1ccccn1	12.0	?	41.0%[5.75 µM]	-11.4	?	17.6%[5.75 µM]
SMILES	Cycloheximide cs	AMA1-RON2 inh	Pf growth 96h	Shiga toxin inh	HCV inh	Pf growth 48h
c1ccc(CN2CCC3CC2c2c3cccc2N2CCOCC2)cc1 (centres undefined)	.	-5.8%	.	.	.	.
C/C(CC(=O)Nc1ccc2c(c1)OCO2)=N\NC(=O)c1ccccc1N	59.2*	46.5%	?	100.5*	-10.0%	?
CSc1nc2ccc(NC(=O)C3=NN(c4ccccc4)C(=O)CC3)cc2s1	6.3	-17.5%	-1.6%	17.2	-17.7%	-11.2%
CCOC(=O)c1c(C)[nH]c(C(=O)COC(=O)c2cc(C)oc2C)c1C	.	18.2%	21.2%	.	?	-2.2%
COc1ccc(N(C)S(=O)(=O)c2cccc(C(=O)NCC(c3ccco3)N3CCCC3)c2)cc1 (centres undefined)	.	13.0%	?	.	?	9.28µM*
Cc1ccc(C)c(OCCCC(=O)Nc2ccccc2C(N)=O)c1	9.9	12.5%	38.7%	11.1	-23.3%	?
Cc1cc(NC(=O)CSCC(=O)OCc2nnc(-c3ccc(F)cc3)o2)no1	.	12.3%[11.6 µM]	.	.	5.1%	.
Cc1ccc(C(=O)NC(=S)Nc2ccccc2C(F)(F)F)cc1C	15.9*	65.2%	?	36.9*	?	?
CCOC(=O)C1=C(C)NC(C)=C(C(=O)OC)C1c1cccc([N+](=O)[O-])c1 (centres undefined)	-2.5	-10.6%	?	-8.3	?	5.86µM*
O=C(CCC1CCCN(C(=O)Cc2cccc(F)c2)C1)N1CCN(c2ccccn2)CC1 (centres undefined)	49.9*	5.3%	11.5%	70.6*	-21.3%	227.2%
CN1CCN(C2CCN(c3ccc(Nc4nnc(Cl)c(Nc5ccccc5S(C)(=O)=O)n4)c(OC(CF)CF)c3)CC2)CC1	.	-15.7%	.	.	11.2µM*	.
N#C/C(=N\Nc1ccc(Cl)c(Cl)c1)C(=O)C1CC1	34.9*	-22.4%	70.0%	65.2	?	99.5%
CCOC(=O)c1c(C)[nH]c(C(=O)OCc2ccc(C)cc2)c1C	.	-20.2%	.	.	?	.
CNc1nc(N)c([N+](=O)[O-])c(NCc2ccccc2)n1	17.6	-12.5%	?	24.8	3.0%	?
CCC(=O)Nc1cc(C)c(NC(=O)c2ccco2)cn1	6.7	-7.8%	-11.6%	6.8	-3.1%	13.7%
CCn1c2ccccc2c2cc(NC(=O)CSc3nnc(-c4cccc(OC)c4)n3N)ccc21	-1.0	-10.3%	?	-10.1	8.91µM*	?
Cc1ccc(C2=CC(=O)C[C@H](c3ccc(Cl)cc3)C2)cc1	.	4.1%	-0.1%	.	-9.4%	-7.9%
